Measured values reported in PubChem BioAssay AID1159580 (chemical genetic matrix, 2015).
In all, about 5,500 compounds went through this assay and about 2,000 (36%) were called active. Roughly 18% stayed inconclusive and do not appear here. Rule as the data show it: active = normalized growth mostly below about 0.91 (no sharp cut-off); inconclusive = no clear call, values can overlap the other calls; inactive = mostly above about 0.92. Some of the results follow.

Assay: chemical genetic growth profiling, strain panel (AID 1159580);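 also: tested at 20 µM; growth read once vehicle control cultures reached saturation at 30 °C; 1 = growth at the plate median or of vehicle wells; lower values mean less growth of the strain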
Conditions: S. cerevisiae deletion strains, growth OD

Measured: normalized growth

COC(=O)[C@@H]1OC(=O)C2OC23[C@@]1(C)CCC1[C@]2(C)C(C[C@H](O)[C@]13C)C(C)(C)[C@H](OC(C)=O)C[C@@H]2OC(C)=O (some centres not stated)
inactive: locus YAL021C, strain ccr4, hits give low values 1.01 | locus YAL026C, strain drs2, hits give low values 1.01 | locus YAL030W, strain snc1, hits give low values 1.01 | locus YBL061C, strain skt5, hits give low values 1.01 | locus YBR009C, strain hhf1, hits give low values 1.03 | locus YBR021W, strain FUR4, hits give low values 1.01 | locus YBR023C, strain chs3, hits give low values 1.02 | locus YBR171W, strain sec66, hits give low values 1.02 | locus YBR229C, strain ROT2, hits give low values 1.01 | locus YBR231C, strain swc5, hits give low values 1.01 | locus YBR279W, strain paf1, hits give low values 1.02 | locus YCL011C, strain gbp2, hits give low values 1 | locus YCL016C, strain dcc1, hits give low values 1.02 | locus YCL029C, strain bik1, hits give low values 0.999 | locus YCL061C, strain MRC1, hits give low values 1.02 | locus YCL069W, strain vba3, hits give low values 1.01 | locus YCR088W, strain abp1, hits give low values 1.02 | locus YDL005C, strain med2, hits give low values 1.02 | locus YDL035C, strain GPR1, hits give low values 1.04 | locus YDL040C, strain nat1, hits give low values 1.01 | locus YDL074C, strain BRE1, hits give low values 1.04 | locus YDL101C, strain DUN1, hits give low values 1 | locus YDL134C, strain PPH21, hits give low values 1 | locus YDL185W, strain tfp1, hits give low values 1 | locus YDL192W, strain arf1, hits give low values 1.01 | locus YDR001C, strain nth1, hits give low values 1.01 | locus YDR069C, strain doa4, hits give low values 1.03 | locus YDR101C, strain arx1, hits give low values 1 | locus YDR137W, strain rgp1, hits give low values 1.05 | locus YDR159W, strain sac3, hits give low values 1.01 | locus YDR162C, strain NBP2, hits give low values 1.02 | locus YDR195W, strain ref2 0.98 | locus YDR297W, strain sur2, hits give low values 1.01 | locus YDR318W, strain mcm21, hits give low values 1.01 | locus YDR334W, strain swr1, hits give low values 1.02 | locus YDR335W, strain msn5, hits give low values 1.05 | locus YDR388W, hits give low values 0.989 | locus YDR392W, strain spt3, hits give low values 1.03 | locus YDR502C, strain sam2, hits give low values 0.993 | locus YEL003W, strain gim4, hits give low values 1.02 | locus YEL037C, strain rad23, hits give low values 1.01 | locus YEL061C, strain CIN8 (second series), hits give low values 1.02 | locus YEL061C, strain CIN8, hits give low values 1.01 | locus YER015W, strain faa2, hits give low values 1.02 | locus YER016W, strain bim1, hits give low values 1.01 | locus YER110C, hits give low values 0.995 | locus YER111C, strain swi4, hits give low values 1.01 | locus YER155C, strain BEM2 (second series), hits give low values 1.02 | locus YER155C, strain BEM2, hits give low values 1 | locus YER167W, strain BCK2, hits give low values 1.02 | locus YFR010W, strain ubp6, hits give low values 1.01 | locus YGL078C, strain dbp3, hits give low values 0.994 | locus YGL086W, strain mad1, hits give low values 1 | locus YGL167C, strain pmr1, hits give low values 1.02 | locus YGL173C, strain kem1, hits give low values 1.01 | locus YGL227W, strain vid30, hits give low values 1.03 | locus YGL240W, strain doc1, hits give low values 1.04 | locus YGL248W, strain PDE1, hits give low values 1.01 | locus YGL253W, strain hxk2, hits give low values 1.02 | locus YGR135W, strain pre9, hits give low values 0.981 | locus YGR252W, strain gcn5, hits give low values 0.989 | locus YHR013C, strain ard1, hits give low values 1.02 | locus YHR027C, strain rpn1, hits give low values 1.02 | locus YHR030C, strain SLT2, hits give low values 0.999 | locus YHR079C, strain IRE1 (second series), hits give low values 1.01 | locus YHR079C, strain IRE1, hits give low values 0.977 | locus YHR094C, strain hxt1, hits give low values 0.995 | locus YHR129C, strain ARP1, hits give low values 1.01 | locus YHR142W, strain chs7, hits give low values 1.02 | locus YHR200W, strain rpn10, hits give low values 0.987 | locus YIL066C, strain RNR3, hits give low values 1.03 | locus YIL073C, strain SPO22, hits give low values 1.05 | locus YIL125W, strain kgd1, hits give low values 0.998 | locus YIR030C, strain dcg1, hits give low values 1.01 | locus YJL092W, strain hpr5, hits give low values 1.02 | locus YJL095W, strain BCK1 (second series), hits give low values 1.02 | locus YJL095W, strain BCK1, hits give low values 1 | locus YJL115W, strain asf1, hits give low values 1.02 | locus YJL129C, strain trk1, hits give low values 1 | locus YJL134W, strain LCB3, hits give low values 1.01 | locus YJL154C, strain vps35, hits give low values 1.01 | locus YJL164C, strain tpk1, hits give low values 1.02 | locus YJL166W, strain qcr8, hits give low values 1.01 | locus YJL168C, strain set2, hits give low values 0.991 | locus YJL187C, strain SWE1 (second series), hits give low values 1 | locus YJL187C, strain SWE1, hits give low values 1 | locus YJR043C, strain POL32, hits give low values 1.01 | locus YJR066W, strain TOR1, hits give low values 0.906 | locus YKL009W, strain mrt4, hits give low values 1 | locus YKL068W, hits give low values 1.01 | locus YKL085W, strain MDH1 (second series), hits give low values 1 | locus YKL085W, strain MDH1, hits give low values 1 | locus YKL160W, strain elf1, hits give low values 1.02 | locus YKL190W, strain CNB1, hits give low values 1.01 | locus YKR001C, strain vps1, hits give low values 0.98 | locus YKR026C, strain gcn3, hits give low values 1.01 | locus YKR091W, strain srl3, hits give low values 1.01 | locus YLL001W, strain dnm1, hits give low values 1.02 | locus YLL026W, hits give low values 1.01 | locus YLL041C, strain sdh2, hits give low values 1 | locus YLR027C, strain aat2, hits give low values 1.02 | locus YLR039C, strain RIC1, hits give low values 1.03 | locus YLR058C, strain SHM2, hits give low values 1.02 | locus YLR102C, strain apc9, hits give low values 0.997 | locus YLR113W, strain HOG1, hits give low values 1.04 | locus YLR221C, strain rsa3, hits give low values 1.01 | locus YLR258W, strain gsy2, hits give low values 1.01 | locus YLR262C, strain YPT6 (second series), hits give low values 1 | locus YLR268W, strain sec22, hits give low values 1.02 | locus YLR320W, strain mms22, hits give low values 1.02 | locus YLR330W, strain CHS5, hits give low values 1.01 | locus YLR342W, strain FKS1, hits give low values 1.01 | locus YLR357W, strain rsc2, hits give low values 1.02 | locus YLR370C, strain arc18, hits give low values 1.02 | locus YLR371W, strain rom2, hits give low values 1 | locus YLR384C, strain iki3, hits give low values 1 | locus YLR418C, strain cdc73, hits give low values 1.01 | locus YML016C, strain PPZ1, hits give low values 1 | locus YML032C, strain rad52, hits give low values 0.994 | locus YML120C, strain ndi1, hits give low values 1.01 | locus YML124C, strain tub3, hits give low values 1 | locus YMR058W, strain fet3, hits give low values 1.02 | locus YMR078C, strain ctf18, hits give low values 1 | locus YMR125W, strain sto1, hits give low values 1.01 | locus YMR129W, hits give low values 1 | locus YMR205C, strain PFK2, hits give low values 1.02 | locus YMR223W, strain ubp8, hits give low values 0.99 | locus YMR231W, strain pep5, hits give low values 1 | locus YMR263W, strain SAP30, hits give low values 1.01 | locus YMR307W, strain GAS1, hits give low values 1 | locus YNL067W, strain RPL9B, hits give low values 1 | locus YNL071W, strain lat1, hits give low values 1.01 | locus YNL183C, strain NPR1, hits give low values 0.938 | locus YNL209W, strain ssb2, hits give low values 1.01 | locus YNL233W, strain BNI4, hits give low values 1 | locus YNL248C, strain rpa49, hits give low values 1.01 | locus YNL250W, strain rad50, hits give low values 0.989 | locus YNL271C, strain bni1, hits give low values 1.01 | locus YNL298W, strain CLA4, hits give low values 1 | locus YNL307C, strain MCK1, hits give low values 0.998 | locus YNL322C, strain KRE1 (second series), hits give low values 1.02 | locus YNR049C, strain mso1, hits give low values 1.02 | locus YNR052C, strain pop2, hits give low values 0.993 | locus YOL006C, strain TOP1, hits give low values 1.08 | locus YOL012C, strain htz1 1.19 | locus YOL147C, strain pex11, hits give low values 1 | locus YOR001W, strain rrp6, hits give low values 1 | locus YOR061W, strain CKA2, hits give low values 1.03 | locus YOR069W, strain VPS5, hits give low values 1.01 | locus YOR070C, strain gyp1, hits give low values 1.02 | locus YOR080W, strain dia2, hits give low values 1 | locus YOR083W, strain WHI5, hits give low values 1.02 | locus YOR106W, strain vam3, hits give low values 1.03 | locus YOR136W, strain idh2, hits give low values 0.994 | locus YOR144C, strain elg1, hits give low values 0.996 | locus YOR184W, strain ser1, hits give low values 1.03 | locus YOR231W, strain MKK1, hits give low values 0.989 | locus YOR265W, strain rbl2, hits give low values 0.995 | locus YOR270C, strain vph1, hits give low values 0.986 | locus YOR290C, strain snf2, hits give low values 1.04 | locus YOR316C, strain cot1, hits give low values 0.996 | locus YPL051W, strain arl3, hits give low values 1.02 | locus YPL078C, strain atp4, hits give low values 1.03 | locus YPL106C, strain sse1, hits give low values 1.04 | locus YPL240C, strain hsp82, hits give low values 1.01 | locus YPL241C, strain CIN2, hits give low values 1.01 | locus YPL256C, strain CLN2, hits give low values 0.979 | locus YPR119W, strain clb2, hits give low values 1 | locus YPR141C, strain kar3, hits give low values 1.01 | locus YPR163C, strain tif3, hits give low values 0.996 | locus YPR167C, strain met16, hits give low values 1 | strain wtn01, hits give low values 1
